Measured values reported in PubChem BioAssay (NCI).
The panel holds about 83,000 compounds, 20% with a hit somewhere; the sample as a whole holds those more often.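 Step 1: grow cells in 96-well plates. Step 2: add test compound at a single concentration. Step 3: incubate 48 h. Step 4: record percent growth.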 The source made the active and inactive calls. Rule for the calls: active = growth percent below 10; inactive = the rest.

Tests used:
Experiment in all cases: NCI-60 one-dose screen, 48 h (100 = growth as untreated, 0 = no growth, -100 = all killed)
Conditions in all cases: 10 µM unless noted
[1] = system: NCI-H23 lung
[2] = system: NCI-H226 lung
[3] = system: NCI-H322M lung
[4] = system: HOP-62 NSCLC
[5] = system: NCI-H460 lung
[6] = system: HOP-92 NSCLC
[7] = system: NCI-H522 lung
[8] = system: A549/ATCC NSCLC
[9] = system: 786-0 renal
[10] = system: COLO 205 colon
[11] = system: DU-145 prostate
[12] = system: K-562 leukemia
[13] = system: MALME-3M melanoma
[14] = system: MDA-MB-231 breast
[15] = system: RXF 393 renal
[16] = system: SF-268 CNS
[17] = system: SF-295 CNS
[18] = system: SF-539 CNS
[19] = system: UACC-257 melanoma
[20] = system: M14 melanoma

| SMILES | growth [1] | growth [2] | growth [3] | growth [4] | growth [5] | growth [6] | growth [7] | growth [8] | growth [9] | growth [10] | growth [11] | growth [12] | growth [13] | growth [14] | growth [15] | growth [16] | growth [17] | growth [18] | growth [19] | growth [20] |
| --- | --- | --- | --- | --- | --- | --- | --- | --- | --- | --- | --- | --- | --- | --- | --- | --- | --- | --- | --- | --- |
| COc1ccc(C(c2cc(OC)c(OC)c(OC)c2)n2cncn2)cc1O (stereo not given) | 39.9% (inactive) | 73.4% (inactive) | 51.5% (inactive) | 32.2% (inactive) | 9.82% (active) | 43.9% (inactive) | 12.8% (inactive) | 18.6% (inactive) | 28.1% (inactive) | -1.65% (active) | 19.6% (inactive) | 8.34% (active) | 70.2% (inactive) | 43.1% (inactive) | -13.8% (active) | 48.8% (inactive) | 2.56% (active) | 9.34% (active) | 44.4% (inactive) | -1.61% (active) |
| CN1C(=O)N(C)C2C1NN=c1s/c(=C\c3ccc(F)cc3)c(=O)n12 (stereo not given) | 50.8% (inactive) | 62.9% (inactive) | 53.6% (inactive) | 46.7% (inactive) | 13% (inactive) | 47% (inactive) | 2.08% (active) | 24.8% (inactive) | 40.7% (inactive) | 12.5% (inactive) | 58.5% (inactive) | 11.4% (inactive) | 31.5% (inactive) | 29.4% (inactive) | 38.5% (inactive) | 58.7% (inactive) | 28.8% (inactive) | 29.7% (inactive) | 1.68% (active) | 23.1% (inactive) |
| CC/C(=C(/c1ccc(Cl)cc1)c1ccc(OCCN2CCCC2)cc1)c1ccccc1 | 62% (inactive) | 93.9% (inactive) | 93.4% (inactive) | 99% (inactive) | 12.3% (inactive) | 57.5% (inactive) | 83% (inactive) | 43.5% (inactive) | 43.6% (inactive) | -25.3% (active) | 80.4% (inactive) | 4.31% (active) | 68.8% (inactive) | 73.6% (inactive) | 55.2% (inactive) | 73.3% (inactive) | 79% (inactive) | 74.8% (inactive) | 74% (inactive) | 37.1% (inactive) |
| Cn1nc(-c2ccc(Cl)cc2)nc2c(=O)n(C)c(=O)nc1-2 | -45% (active) | -51.4% (active) | -68.5% (active) | -72.9% (active) | 0.75% (active) | -28.9% (active) | -75.4% (active) | -25.2% (active) | -82.2% (active) | -90.6% (active) | -97.5% (active) | -52.7% (active) | -90.1% (active) | -24.9% (active) | -30.8% (active) | -19.8% (active) | -29.6% (active) | -99.2% (active) | -83.4% (active) | -91.9% (active) |
| N#CC1=C(N)Oc2c(ccc3cccnc23)C1c1ccccc1 (stereo not given) | 17.7% (inactive) | 54% (inactive) | 39.2% (inactive) | 43.2% (inactive) | 16% (inactive) | 32.3% (inactive) | 20.3% (inactive) | 32% (inactive) | 35.3% (inactive) | 9.2% (active) | 17.6% (inactive) | 17.2% (inactive) | 47.9% (inactive) | 48.6% (inactive) | 4.49% (active) | 45.2% (inactive) | 18.1% (inactive) | -39.6% (active) | 74.4% (inactive) | 20% (inactive) |
| Cc1ccc(-c2nnc(SCc3nc(N)nc(Nc4ccccc4F)n3)n2-c2ccccc2)cc1 | 101% (inactive) | 80.4% (inactive) | 93.5% (inactive) | 94.6% (inactive) | 95.8% (inactive) | 67.3% (inactive) | 81.5% (inactive) | 88.7% (inactive) | 95.7% (inactive) | 101% (inactive) | 102% (inactive) | 89.9% (inactive) | 117% (inactive) | 91.9% (inactive) | 80.7% (inactive) | 97.3% (inactive) | 94.3% (inactive) | 97% (inactive) | 99.3% (inactive) | 103% (inactive) |
| CC(C)(C)c1ccc(C(=O)Nc2sc3c(c2C#N)CCC(=O)C3)cc1 | 5.23% (active) | 15.4% (inactive) | 86.6% (inactive) | 49.7% (inactive) | 1.59% (active) | -25% (active) | -22.9% (active) | 14.4% (inactive) | 17.6% (inactive) | -61.8% (active) | 64.2% (inactive) | 9.48% (active) | -18.6% (active) | -5.45% (active) | -29.9% (active) | 22.4% (inactive) | 10.3% (inactive) | -35.6% (active) | 19.8% (inactive) | 8.73% (active) |
| CC/C(=C(/c1ccc(Cl)cc1)c1ccc(OCCCN(C)C)cc1)c1ccc(OC)cc1 | 78.6% (inactive) | 104% (inactive) | 67.5% (inactive) | 99.1% (inactive) | 5.32% (active) | 49.8% (inactive) | 87.3% (inactive) | 49.8% (inactive) | 57.9% (inactive) | -65.3% (active) | 85.7% (inactive) | -27.4% (active) | 74.1% (inactive) | 76.3% (inactive) | 53.1% (inactive) | 84.2% (inactive) | 88.5% (inactive) | 82.8% (inactive) | 84.7% (inactive) | 32.8% (inactive) |
| COc1cc(NC(=O)c2cncnc2Nc2ccc3c(ccn3Cc3cccc(F)c3)c2)cc(OC)c1 | 79.1% (inactive) | 80.3% (inactive) | 84.1% (inactive) | 52.7% (inactive) | 45.9% (inactive) | 83.4% (inactive) | 44.3% (inactive) | 40.4% (inactive) | 81.1% (inactive) | 61.3% (inactive) | 79.9% (inactive) | 15.4% (inactive) | 71.6% (inactive) | 57.4% (inactive) | 62.5% (inactive) | 68.9% (inactive) | 50.4% (inactive) | 44.4% (inactive) | 72.7% (inactive) | 47.2% (inactive) |
| NS(=O)(=O)Oc1cccc(-c2nc3sccn3c2-c2ccccc2)c1 | 76.2% (inactive) | 85.4% (inactive) | 89.7% (inactive) | 50.2% (inactive) | 38.9% (inactive) | 45.8% (inactive) | 61.5% (inactive) | 52.6% (inactive) | 65.5% (inactive) | 69.7% (inactive) | 89.9% (inactive) | 16.7% (inactive) | 41.3% (inactive) | 60.3% (inactive) | 50% (inactive) | 70.1% (inactive) | 28.8% (inactive) | 31.9% (inactive) | 74.4% (inactive) | 20.4% (inactive) |
| COc1cccc(C2C3=C(COC3=O)N(CCO)c3cc4c(cc32)OCCO4)c1 (stereo not given) | 12.5% (inactive) | 38.3% (inactive) | 39% (inactive) | 23.4% (inactive) | 5.46% (active) | 27.6% (inactive) | -14.6% (active) | 24.6% (inactive) | 19.3% (inactive) | -68% (active) | -38.9% (active) | 6.5% (active) | 69.6% (inactive) | 8.33% (active) | 11.2% (inactive) | 23.8% (inactive) | -5.81% (active) | -23.1% (active) | 53.6% (inactive) | -11.7% (active) |
| O=C1C=CC2(O)OC(c3ccccc3)CC(=O)C2=C1O (stereo not given) | 79.2% (inactive) | 99.7% (inactive) | 90% (inactive) | 86.5% (inactive) | 93.6% (inactive) | 93.8% (inactive) | -17% (active) | 85.6% (inactive) | 93.6% (inactive) | 118% (inactive) | 15.7% (inactive) | 72.6% (inactive) | 95.7% (inactive) | 73.2% (inactive) | 94% (inactive) | 40.4% (inactive) | 107% (inactive) | 86.1% (inactive) | 87.9% (inactive) | 90.3% (inactive) |
| CC(=O)O[C@H]1CC[C@@]2(C)C(=CC[C@@H]3[C@@H]2CC[C@]2(C)C(Cl)=C(c4nc5ccc(Cl)cn5c4NC(C)(C)C)C[C@@H]32)C1 | 88.1% (inactive) | 92.3% (inactive) | 96.1% (inactive) | 90.8% (inactive) | 99.9% (inactive) | 15.6% (inactive) | 86.8% (inactive) | 89.5% (inactive) | 85% (inactive) | 103% (inactive) | 95.8% (inactive) | 85.4% (inactive) | 66.7% (inactive) | 87.5% (inactive) | 90.1% (inactive) | 101% (inactive) | 93.2% (inactive) | 97.6% (inactive) | 98.9% (inactive) | 93.1% (inactive) |
| CCOC(=O)CSc1nc2sc3c(c2c(=O)n1-c1ccccc1)CCCCC3 | 96.2% (inactive) | 93% (inactive) | 108% (inactive) | 97.6% (inactive) | 110% (inactive) | 104% (inactive) | 80.4% (inactive) | 104% (inactive) | 109% (inactive) | 119% (inactive) | 108% (inactive) | 98.4% (inactive) | 109% (inactive) | 105% (inactive) | 119% (inactive) | 104% (inactive) | 96.3% (inactive) | 101% (inactive) | 96.8% (inactive) | 108% (inactive) |
